Measured values: the supplement of paper PMC11732987, “Enantioselective OTUD7B fragment discovery through chemoproteomics screening and high-throughput optimisation” (Communications Chemistry, 2025)

How the values were obtained:
Assay in all cases: log2 ratio of Biotin-Ahx-Ub-VS probe labelling (fragment/DMSO); higher = less target engagement (more negative = stronger competition), active = hit call of the paper (q ≤ 0.05, log2 ratio ≤ -1)
Details in all cases: compound concentration: 200 uM; treatment time: 3 h
[1] = biological target: T1, USP42 (UniProt Q9H9J4)
T1 sequence (whole entry): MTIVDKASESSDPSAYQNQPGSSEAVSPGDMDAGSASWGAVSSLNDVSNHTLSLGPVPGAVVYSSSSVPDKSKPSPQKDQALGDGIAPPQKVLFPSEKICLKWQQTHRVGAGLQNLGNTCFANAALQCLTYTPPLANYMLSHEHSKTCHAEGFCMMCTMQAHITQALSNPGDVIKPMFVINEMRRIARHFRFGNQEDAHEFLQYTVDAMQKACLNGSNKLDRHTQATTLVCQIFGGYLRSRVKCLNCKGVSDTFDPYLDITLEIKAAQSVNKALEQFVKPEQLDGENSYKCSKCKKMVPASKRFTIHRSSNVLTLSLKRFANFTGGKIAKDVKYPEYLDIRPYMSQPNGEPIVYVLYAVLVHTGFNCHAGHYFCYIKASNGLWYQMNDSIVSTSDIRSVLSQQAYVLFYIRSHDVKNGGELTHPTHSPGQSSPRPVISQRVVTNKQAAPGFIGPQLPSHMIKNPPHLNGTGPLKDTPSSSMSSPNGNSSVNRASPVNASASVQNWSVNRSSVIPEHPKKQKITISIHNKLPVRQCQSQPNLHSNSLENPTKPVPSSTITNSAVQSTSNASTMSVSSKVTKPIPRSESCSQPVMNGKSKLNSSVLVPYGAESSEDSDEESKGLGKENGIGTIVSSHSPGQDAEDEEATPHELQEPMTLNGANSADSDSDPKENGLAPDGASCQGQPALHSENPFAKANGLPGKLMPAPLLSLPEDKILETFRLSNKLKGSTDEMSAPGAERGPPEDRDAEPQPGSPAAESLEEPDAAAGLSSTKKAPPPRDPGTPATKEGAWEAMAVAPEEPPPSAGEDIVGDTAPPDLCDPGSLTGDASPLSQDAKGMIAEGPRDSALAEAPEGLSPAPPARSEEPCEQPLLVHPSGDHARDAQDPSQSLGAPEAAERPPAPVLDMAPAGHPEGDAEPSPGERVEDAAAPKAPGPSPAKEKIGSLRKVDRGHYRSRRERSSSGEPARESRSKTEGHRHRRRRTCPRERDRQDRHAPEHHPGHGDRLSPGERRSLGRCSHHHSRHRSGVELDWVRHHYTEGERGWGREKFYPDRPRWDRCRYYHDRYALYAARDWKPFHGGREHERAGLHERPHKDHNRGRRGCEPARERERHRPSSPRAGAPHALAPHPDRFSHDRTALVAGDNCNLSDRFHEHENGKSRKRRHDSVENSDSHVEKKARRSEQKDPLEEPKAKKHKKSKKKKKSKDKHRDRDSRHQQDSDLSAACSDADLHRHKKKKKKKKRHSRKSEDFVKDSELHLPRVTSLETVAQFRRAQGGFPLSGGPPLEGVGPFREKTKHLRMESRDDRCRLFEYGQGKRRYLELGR
In short: (§1)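 In triplicate, 495 µg of HEK293T lysate per sample was incubated with fragment at 200 µM or vehicle for 3 h. Biotin-Ahx-Ub-VS was then added to 0.5 µM final for 1 h, and labelled DUBs were captured with NeutrAvidin, digested with LysC and trypsin, and measured by diaPASEF LC-MS/MS. Data are average log2 fragment/vehicle ratios by unpaired t-test from global-median-normalised Spectronaut label-free quantities, restricted to proteins with ≥2 unique peptides.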

[2] = biological target: USP46 (UniProt P62068)
Chain of USP46 (P62068 whole entry): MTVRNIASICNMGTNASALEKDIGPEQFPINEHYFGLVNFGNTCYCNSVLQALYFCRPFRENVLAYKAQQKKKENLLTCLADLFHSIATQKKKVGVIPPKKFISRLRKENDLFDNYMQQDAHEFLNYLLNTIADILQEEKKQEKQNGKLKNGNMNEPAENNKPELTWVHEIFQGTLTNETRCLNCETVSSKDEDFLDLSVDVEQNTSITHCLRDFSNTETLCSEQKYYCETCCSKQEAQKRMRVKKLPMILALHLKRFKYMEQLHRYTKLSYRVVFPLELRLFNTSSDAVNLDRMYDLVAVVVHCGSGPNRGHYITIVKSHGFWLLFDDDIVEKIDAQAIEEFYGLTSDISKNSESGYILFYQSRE
In short: as §1

[3] = biological target: T2, USP47 (UniProt Q96K76)
T2 sequence (whole entry): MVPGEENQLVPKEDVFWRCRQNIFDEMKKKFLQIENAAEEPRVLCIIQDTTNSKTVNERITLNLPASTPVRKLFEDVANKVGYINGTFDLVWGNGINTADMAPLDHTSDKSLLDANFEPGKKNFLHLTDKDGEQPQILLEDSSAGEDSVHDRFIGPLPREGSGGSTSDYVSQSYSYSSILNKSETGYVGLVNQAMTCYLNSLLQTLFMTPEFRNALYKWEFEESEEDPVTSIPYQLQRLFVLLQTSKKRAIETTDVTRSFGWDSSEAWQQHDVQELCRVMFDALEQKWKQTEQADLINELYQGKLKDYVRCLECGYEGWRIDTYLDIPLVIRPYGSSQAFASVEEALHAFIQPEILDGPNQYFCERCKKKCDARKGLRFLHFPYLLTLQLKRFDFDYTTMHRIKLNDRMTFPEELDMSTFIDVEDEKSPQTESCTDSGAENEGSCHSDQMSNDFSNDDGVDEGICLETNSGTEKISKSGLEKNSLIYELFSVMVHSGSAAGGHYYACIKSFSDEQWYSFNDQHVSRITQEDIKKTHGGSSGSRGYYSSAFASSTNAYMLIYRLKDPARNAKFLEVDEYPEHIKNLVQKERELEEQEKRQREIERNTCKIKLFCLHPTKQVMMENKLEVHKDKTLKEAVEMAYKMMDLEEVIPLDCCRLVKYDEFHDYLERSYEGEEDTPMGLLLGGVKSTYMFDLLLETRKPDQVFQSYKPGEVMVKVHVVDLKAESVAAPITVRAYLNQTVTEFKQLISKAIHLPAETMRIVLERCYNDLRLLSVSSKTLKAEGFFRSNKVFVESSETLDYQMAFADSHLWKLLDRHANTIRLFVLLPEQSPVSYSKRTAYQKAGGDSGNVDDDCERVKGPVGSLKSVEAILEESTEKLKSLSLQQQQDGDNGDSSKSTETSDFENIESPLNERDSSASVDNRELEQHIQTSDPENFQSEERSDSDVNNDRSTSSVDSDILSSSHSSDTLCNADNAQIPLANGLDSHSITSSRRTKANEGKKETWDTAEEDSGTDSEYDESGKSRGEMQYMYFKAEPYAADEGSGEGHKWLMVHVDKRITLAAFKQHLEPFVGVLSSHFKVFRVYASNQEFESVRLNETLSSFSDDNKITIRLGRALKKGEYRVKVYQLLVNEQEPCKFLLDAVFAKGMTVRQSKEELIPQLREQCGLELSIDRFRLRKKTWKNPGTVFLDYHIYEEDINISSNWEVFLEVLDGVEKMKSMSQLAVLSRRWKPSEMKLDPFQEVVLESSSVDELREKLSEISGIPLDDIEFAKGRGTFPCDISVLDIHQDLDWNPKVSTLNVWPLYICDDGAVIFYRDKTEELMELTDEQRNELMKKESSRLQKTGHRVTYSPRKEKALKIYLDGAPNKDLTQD
In short: as §1

[4] = biological target: T3, USP48 (UniProt Q86UV5)
T3 sequence (whole entry): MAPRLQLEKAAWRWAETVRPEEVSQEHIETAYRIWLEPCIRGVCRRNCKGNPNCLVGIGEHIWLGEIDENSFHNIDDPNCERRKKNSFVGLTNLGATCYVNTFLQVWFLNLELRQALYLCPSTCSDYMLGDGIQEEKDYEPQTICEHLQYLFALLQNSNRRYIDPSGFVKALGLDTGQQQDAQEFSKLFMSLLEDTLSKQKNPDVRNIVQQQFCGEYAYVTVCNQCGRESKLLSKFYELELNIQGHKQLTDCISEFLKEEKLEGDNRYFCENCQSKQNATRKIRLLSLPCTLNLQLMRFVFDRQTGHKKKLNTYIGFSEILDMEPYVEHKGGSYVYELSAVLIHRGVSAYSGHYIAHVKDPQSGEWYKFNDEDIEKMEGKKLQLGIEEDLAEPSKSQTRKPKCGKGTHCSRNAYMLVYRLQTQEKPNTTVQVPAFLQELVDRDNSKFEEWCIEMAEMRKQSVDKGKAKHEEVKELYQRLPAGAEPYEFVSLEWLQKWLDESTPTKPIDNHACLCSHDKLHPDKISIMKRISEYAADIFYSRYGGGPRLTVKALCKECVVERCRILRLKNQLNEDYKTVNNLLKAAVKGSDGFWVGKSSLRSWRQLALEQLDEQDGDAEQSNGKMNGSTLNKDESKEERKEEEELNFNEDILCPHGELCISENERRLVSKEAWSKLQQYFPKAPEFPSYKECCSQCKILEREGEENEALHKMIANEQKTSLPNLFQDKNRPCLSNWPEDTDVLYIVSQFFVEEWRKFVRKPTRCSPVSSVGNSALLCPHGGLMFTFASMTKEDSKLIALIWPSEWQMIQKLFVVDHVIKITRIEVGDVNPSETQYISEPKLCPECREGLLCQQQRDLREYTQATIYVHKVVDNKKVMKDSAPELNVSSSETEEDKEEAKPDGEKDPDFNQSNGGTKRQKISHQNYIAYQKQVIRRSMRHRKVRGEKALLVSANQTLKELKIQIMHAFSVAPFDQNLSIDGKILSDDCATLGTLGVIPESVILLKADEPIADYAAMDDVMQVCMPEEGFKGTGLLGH
In short: as §1

[5] = biological target: T4, USP5 (UniProt P45974)
T4 sequence (whole entry): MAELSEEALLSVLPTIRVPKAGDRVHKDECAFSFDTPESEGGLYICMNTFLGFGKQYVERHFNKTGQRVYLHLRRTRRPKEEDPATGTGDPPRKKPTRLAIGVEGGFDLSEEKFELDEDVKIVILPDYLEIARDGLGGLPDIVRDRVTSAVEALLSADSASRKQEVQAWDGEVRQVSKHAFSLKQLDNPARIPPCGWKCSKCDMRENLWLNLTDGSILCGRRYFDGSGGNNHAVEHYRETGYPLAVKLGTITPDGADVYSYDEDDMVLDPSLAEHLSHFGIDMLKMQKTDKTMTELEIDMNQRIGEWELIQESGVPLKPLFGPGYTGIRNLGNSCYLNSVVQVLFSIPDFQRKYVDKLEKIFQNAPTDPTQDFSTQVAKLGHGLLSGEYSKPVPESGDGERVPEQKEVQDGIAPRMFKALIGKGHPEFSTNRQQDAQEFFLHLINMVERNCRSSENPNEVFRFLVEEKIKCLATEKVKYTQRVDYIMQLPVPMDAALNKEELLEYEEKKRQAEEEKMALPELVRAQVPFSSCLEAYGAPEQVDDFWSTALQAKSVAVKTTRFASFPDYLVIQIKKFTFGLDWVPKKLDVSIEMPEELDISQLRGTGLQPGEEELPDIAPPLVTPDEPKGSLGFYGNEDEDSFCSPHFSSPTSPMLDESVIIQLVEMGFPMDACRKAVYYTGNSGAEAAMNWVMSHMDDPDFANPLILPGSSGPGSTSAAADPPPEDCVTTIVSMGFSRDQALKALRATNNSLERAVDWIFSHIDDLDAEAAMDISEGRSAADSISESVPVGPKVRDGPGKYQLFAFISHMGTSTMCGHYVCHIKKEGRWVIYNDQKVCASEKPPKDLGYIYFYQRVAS
In short: as §1

[6] = biological target: USP54 (UniProt Q70EL1)
Chain of USP54 (Q70EL1 whole entry): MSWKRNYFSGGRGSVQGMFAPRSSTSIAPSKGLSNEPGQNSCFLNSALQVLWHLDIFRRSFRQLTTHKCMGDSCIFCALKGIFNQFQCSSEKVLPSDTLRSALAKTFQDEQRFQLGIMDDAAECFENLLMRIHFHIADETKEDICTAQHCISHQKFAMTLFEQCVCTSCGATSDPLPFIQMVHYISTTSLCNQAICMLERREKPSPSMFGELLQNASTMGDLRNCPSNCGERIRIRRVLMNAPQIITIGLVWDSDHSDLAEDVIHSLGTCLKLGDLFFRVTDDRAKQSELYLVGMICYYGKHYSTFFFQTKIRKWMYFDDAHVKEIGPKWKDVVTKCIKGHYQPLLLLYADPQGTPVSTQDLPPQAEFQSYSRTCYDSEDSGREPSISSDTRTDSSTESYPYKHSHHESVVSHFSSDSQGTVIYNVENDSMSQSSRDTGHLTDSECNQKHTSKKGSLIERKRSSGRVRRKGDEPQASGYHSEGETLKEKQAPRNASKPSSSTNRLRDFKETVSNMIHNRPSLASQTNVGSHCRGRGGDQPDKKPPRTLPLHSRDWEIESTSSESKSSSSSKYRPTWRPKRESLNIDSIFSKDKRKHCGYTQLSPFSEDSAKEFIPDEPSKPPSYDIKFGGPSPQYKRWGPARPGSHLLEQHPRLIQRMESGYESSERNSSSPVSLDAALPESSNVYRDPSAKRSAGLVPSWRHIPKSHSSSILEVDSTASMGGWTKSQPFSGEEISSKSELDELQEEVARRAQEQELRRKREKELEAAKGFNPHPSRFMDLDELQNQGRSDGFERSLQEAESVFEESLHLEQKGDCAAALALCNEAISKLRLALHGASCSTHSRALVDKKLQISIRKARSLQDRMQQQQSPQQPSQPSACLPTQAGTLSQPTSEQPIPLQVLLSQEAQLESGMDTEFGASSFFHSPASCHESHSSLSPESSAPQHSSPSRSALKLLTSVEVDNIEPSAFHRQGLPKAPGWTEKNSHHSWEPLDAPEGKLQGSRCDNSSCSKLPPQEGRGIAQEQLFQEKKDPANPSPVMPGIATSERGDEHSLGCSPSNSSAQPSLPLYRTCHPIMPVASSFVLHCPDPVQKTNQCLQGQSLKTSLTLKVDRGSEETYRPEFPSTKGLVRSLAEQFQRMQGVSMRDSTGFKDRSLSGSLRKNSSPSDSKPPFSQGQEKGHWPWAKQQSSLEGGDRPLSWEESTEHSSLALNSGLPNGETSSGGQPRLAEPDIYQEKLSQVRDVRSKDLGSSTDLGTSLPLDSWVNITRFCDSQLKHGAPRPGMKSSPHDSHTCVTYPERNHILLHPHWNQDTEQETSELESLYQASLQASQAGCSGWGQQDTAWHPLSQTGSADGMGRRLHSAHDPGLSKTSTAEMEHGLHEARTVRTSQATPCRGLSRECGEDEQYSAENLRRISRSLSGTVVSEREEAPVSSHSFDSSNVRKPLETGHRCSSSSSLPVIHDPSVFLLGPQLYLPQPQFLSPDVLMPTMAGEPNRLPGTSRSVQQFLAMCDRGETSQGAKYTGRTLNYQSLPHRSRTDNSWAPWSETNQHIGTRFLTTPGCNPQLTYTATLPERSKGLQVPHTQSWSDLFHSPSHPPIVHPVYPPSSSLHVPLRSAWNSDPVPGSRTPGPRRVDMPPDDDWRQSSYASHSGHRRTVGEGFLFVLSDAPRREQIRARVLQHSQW
In short: as §1

[7] = biological target: USP7 (UniProt Q93009)
Chain of USP7 (Q93009 whole entry, looked up): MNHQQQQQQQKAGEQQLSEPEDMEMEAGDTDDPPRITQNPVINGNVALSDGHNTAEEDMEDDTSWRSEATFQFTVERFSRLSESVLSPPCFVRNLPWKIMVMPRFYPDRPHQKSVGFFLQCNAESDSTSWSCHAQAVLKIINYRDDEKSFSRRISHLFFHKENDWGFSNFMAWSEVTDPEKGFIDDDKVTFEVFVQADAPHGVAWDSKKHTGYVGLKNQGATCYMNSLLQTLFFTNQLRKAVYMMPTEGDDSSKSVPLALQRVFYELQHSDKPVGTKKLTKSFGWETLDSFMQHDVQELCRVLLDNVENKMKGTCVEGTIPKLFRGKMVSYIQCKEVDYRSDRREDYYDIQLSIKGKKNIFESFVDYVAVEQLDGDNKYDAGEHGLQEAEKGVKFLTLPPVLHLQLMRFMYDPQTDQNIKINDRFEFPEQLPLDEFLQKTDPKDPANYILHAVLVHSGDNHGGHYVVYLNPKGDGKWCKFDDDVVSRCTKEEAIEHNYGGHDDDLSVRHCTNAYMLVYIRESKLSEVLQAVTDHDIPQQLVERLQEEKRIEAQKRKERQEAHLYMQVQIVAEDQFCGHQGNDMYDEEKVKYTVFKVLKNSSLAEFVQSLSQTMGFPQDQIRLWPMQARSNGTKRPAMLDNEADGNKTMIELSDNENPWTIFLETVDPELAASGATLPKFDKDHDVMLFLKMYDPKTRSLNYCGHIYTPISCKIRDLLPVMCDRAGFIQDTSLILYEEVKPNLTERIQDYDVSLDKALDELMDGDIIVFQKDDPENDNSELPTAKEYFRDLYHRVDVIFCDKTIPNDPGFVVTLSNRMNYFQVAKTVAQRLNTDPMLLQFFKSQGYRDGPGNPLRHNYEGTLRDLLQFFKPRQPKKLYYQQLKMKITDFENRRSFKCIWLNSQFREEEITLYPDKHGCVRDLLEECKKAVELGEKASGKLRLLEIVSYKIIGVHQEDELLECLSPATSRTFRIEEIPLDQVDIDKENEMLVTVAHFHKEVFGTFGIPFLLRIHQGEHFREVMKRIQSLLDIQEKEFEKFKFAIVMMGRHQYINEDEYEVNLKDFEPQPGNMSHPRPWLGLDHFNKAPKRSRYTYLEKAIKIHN
In short: as §1

[8] = biological target: T5, USP8 (UniProt P40818)
T5 sequence (whole entry): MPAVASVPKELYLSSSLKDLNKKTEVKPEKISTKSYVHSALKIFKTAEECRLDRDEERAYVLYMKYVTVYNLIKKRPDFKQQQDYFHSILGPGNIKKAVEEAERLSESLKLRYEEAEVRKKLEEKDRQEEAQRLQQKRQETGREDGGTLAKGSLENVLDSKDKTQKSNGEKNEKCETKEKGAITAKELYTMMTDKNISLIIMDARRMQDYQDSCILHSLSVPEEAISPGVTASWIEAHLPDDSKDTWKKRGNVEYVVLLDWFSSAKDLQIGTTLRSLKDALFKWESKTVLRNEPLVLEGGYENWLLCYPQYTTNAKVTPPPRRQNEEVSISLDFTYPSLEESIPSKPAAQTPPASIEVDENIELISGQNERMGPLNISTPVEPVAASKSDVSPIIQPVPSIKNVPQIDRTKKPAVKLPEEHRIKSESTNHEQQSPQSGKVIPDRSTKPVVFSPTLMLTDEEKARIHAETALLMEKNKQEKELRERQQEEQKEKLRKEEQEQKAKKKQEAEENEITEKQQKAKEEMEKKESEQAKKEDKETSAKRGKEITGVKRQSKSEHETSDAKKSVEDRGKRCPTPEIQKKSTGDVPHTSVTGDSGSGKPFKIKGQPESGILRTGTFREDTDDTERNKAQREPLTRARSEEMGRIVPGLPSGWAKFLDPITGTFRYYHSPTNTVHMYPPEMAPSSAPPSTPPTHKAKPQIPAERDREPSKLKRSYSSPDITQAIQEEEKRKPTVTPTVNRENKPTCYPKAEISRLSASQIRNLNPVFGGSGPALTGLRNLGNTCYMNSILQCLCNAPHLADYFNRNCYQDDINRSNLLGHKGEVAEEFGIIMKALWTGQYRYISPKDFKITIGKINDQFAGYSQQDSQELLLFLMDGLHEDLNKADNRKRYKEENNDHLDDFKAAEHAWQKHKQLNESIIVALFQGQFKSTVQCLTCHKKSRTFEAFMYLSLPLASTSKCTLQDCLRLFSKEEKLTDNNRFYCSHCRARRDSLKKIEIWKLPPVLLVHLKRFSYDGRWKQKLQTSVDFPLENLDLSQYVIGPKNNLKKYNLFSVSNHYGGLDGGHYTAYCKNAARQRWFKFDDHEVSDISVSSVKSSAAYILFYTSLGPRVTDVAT
In short: as §1

Measured: log2 ratio of Biotin-Ahx-Ub-VS probe labelling

Cc1ccc(N2CCC(NC(=O)CCl)C2=O)cc1 (stereo not drawn)
inactive: [1] -0.0605 | [2] 0.123 | [3] -0.186 | [4] 0.139 | [5] 0.412 | [6] 0.213 | [7] -0.0706 | [8] 0.0227
